{"source": "PubChem BioAssay (Tox21)", "note": "Active and inactive are the calls of the source. The call rests on the fitted dose curve; in most records, active means well fitted curve in the direction sought with a large enough effect in the repeat runs; inconclusive means weak or mixed curves; inactive means flat fitted curve, though single readings scatter. On the % scale 0 is the no-effect control and ±100 the full control effect."}
{"assay": "qHTS assay to test for compound auto fluorescence at 460 nm (blue) in HepG2 cells (AID 720687)", "conditions": "autofluorescence 405/460 nm, 1 h; series mostly up to 91.3 µM; fluorescence, % of fluorescent control: at the top concentration", "source_text": "U.S. Tox21 Program National Center for Advancing Translational Sciences [NCATS] NIH Chemical Genomics Center [NCGC] U.S. Environmental Protection Agency [EPA] National Institutes of Environmental Health Sciences [NIEHS] National Toxicology Program [NTP] U.S. Food and Drug Administration [FDA] Tox21 Assay Overview: Compound auto fluorescence often interferes with screening of the compound library against various biological targets and signaling pathways. Some of these compounds may have fluorophoric properties. Such properties may interfere with the assay outputs resulting in false positives and/or negatives. To decrease such complications and ensure the compound activities are relevant in terms of biological response, the Tox21 10K compound library was screened for auto fluorescence. From the fluorophores used as reporter signals in our screening assays, the auto fluorescence equivalencies of compounds against three fluorophores have been evaluated: Triamterene, Fluorescein and Rose Bengal sodium for blue, green and red fluorescence, respectively. The fluorescence intensities were measured using Excitation/Emission wavelengths at 405/460nm, 485/535nm and 540/590nm for blue, green and red labels, respectively. This assay includes the blue fluorescence data.\nTox21 Assay Protocol Summary: 2,000 HepG2 cells in 5 uL of culture medium (MEM containing 10% FBS) per well were dispensed into black wall/clear bottom 1536-well plates using a Multidrop Combi Dispenser (ThermoFisher Scientific, Waltham, MA). The assay plates were incubated overnight at 37 C to allow cell attachment to the well bottom, followed by the transfer of 23 nL compound or DMSO vehicle by a pintool work station (Kalypsys , San Diego, CA). After the assay plates were incubated for 1 hr at 37 C and 5% CO2, fluorescence intensities in the assay plates were measured by an Envision (PerkinElmer, Shelton, CT) plate reader using three labels for measuring blue, green and red fluorescence at […] 460, 535 and 590 nm respectively."}
{"smiles": "CC(C)OC(=O)Cc1ccccc1", "fluorescence, % of fluorescent control": "0.0353% (inactive)"}
{"smiles": "O=C(Cc1ccccc1)c1ccccc1", "fluorescence, % of fluorescent control": "-0.036% (inactive)"}
{"smiles": "CC[N+]1(CCOC(=O)C(O)(c2ccccc2)c2ccccc2)CCCCC1", "fluorescence, % of fluorescent control": "-0.0365% [at 46 µM] (inactive)"}
{"smiles": "CCOc1cccc(C2(N3CCN(c4ccccc4)CC3)CCC(C)CC2)c1", "note": "(stereo not given)", "fluorescence, % of fluorescent control": "0.02% (inactive)"}
{"smiles": "CCCCCBr", "fluorescence, % of fluorescent control": "0.0903% [at 95.7 µM] (inactive)"}
{"smiles": "CN[C@@H](C)[C@H](O)c1ccccc1", "fluorescence, % of fluorescent control": "-0.108% [at 46 µM] (inactive)"}
{"smiles": "CCCBr", "fluorescence, % of fluorescent control": "-0.0793% (inactive)"}
{"smiles": "C#C[C@]1(O)CC[C@H]2[C@@H]3CCC4=CC(=O)CCC4=C3C=C[C@@]21CC", "fluorescence, % of fluorescent control": "4.22% [at 46 µM] (inactive)"}
{"smiles": "O=CC=O", "outcome": "inactive"}
{"smiles": "O=C(O)C(F)(F)C(F)(F)C(F)(F)C(F)(F)C(F)(F)F", "fluorescence, % of fluorescent control": "0.0711% (inactive)"}
{"smiles": "CCC1(CC)C(=O)NC(=O)NC1=O", "fluorescence, % of fluorescent control": "0.0295% [at 46 µM] (inactive)"}
{"smiles": "CC(O)CN1CCN(CC(=O)[O-])CCN(CC(=O)[O-])CCN(CC(=O)[O-])CC1.[Gd+3]", "note": "(stereo not given)", "outcome": "inactive"}
{"smiles": "CCc1cnc(C2=NC(C)(C(C)C)C(=O)N2)c(C(=O)O)c1", "note": "(stereo not given)", "outcome": "inactive"}
{"smiles": "C=CC(=O)NC(C)(C)CC(C)=O", "fluorescence, % of fluorescent control": "-0.0022% (inactive)"}
{"smiles": "O=C(O)C(Cl)(Cl)Br", "fluorescence, % of fluorescent control": "-0.0945% (inactive)"}
{"smiles": "Nc1cccc2ccccc12", "outcome": "inactive"}
{"smiles": "C=CCSSCC=C", "fluorescence, % of fluorescent control": "-0.0038% (inactive)"}
{"smiles": "C=CC(=O)OCC", "fluorescence, % of fluorescent control": "0.018% [at 95.7 µM] (inactive)"}
{"smiles": "CCOC(=O)NC(O)C(Cl)(Cl)Cl", "note": "(stereo not given)", "fluorescence, % of fluorescent control": "0.0816% [at 46 µM] (inactive)"}
{"smiles": "N#CC(C#N)=C(C#N)C#N", "fluorescence, % of fluorescent control": "0.0228% [at 95.7 µM] (inactive)"}
{"smiles": "CCOC(=O)c1cn2nc(OP(=S)(OCC)OCC)cc2nc1C", "fluorescence, % of fluorescent control": "-0.182% (inactive)"}
{"smiles": "Cc1nc(N(C)C)nc(OC(=O)N(C)C)c1C", "fluorescence, % of fluorescent control": "0.0171% (inactive)"}
{"smiles": "Oc1cccc(Cl)c1", "fluorescence, % of fluorescent control": "-0.152% (inactive)"}
{"smiles": "COC1=CC(=O)O[C@@H](/C=C/c2ccc3c(c2)OCO3)C1", "fluorescence, % of fluorescent control": "-0.0713% (inactive)"}
{"smiles": "COc1ccc2c(c1OC)C(=O)O[C@H]2[C@@H]1c2cc3c(cc2CCN1C)OCO3", "fluorescence, % of fluorescent control": "0.53% [at 46 µM] (inactive)"}
{"smiles": "O=[N+]([O-])O[C@H]1CO[C@H]2[C@@H]1OC[C@H]2O[N+](=O)[O-]", "fluorescence, % of fluorescent control": "-0.116% [at 46 µM] (inactive)"}
{"smiles": "CCC[N+](CCC)(CCC)CCC", "fluorescence, % of fluorescent control": "0.0394% (inactive)"}
{"smiles": "NC(=O)CF", "fluorescence, % of fluorescent control": "7.16% (inactive)"}
{"smiles": "CCCCCCCCCCCC[N+](C)(C)CCOc1ccccc1", "outcome": "inactive"}
{"smiles": "FC(Cl)(Cl)C(F)(Cl)Cl", "fluorescence, % of fluorescent control": "0.0949% [at 95.7 µM] (inactive)"}
{"smiles": "C=C(Cl)Cl", "fluorescence, % of fluorescent control": "-0.0626% [at 95.7 µM] (inactive)"}
{"smiles": "c1ccc2sc(SNC3CCCCC3)nc2c1", "outcome": "inactive"}
{"smiles": "O=C(CCl)CCl", "outcome": "inactive"}
{"smiles": "CC(C)c1ccc(NC(=O)N(C)C)cc1", "fluorescence, % of fluorescent control": "-0.0006% (inactive)"}
{"smiles": "C=CC(C)(CCC=C(C)C)OC(=O)c1ccccc1N", "note": "(stereo not given)", "fluorescence, % of fluorescent control": "0.0036% (inactive)"}
{"smiles": "CCCCCCCCCCCCCCCl", "fluorescence, % of fluorescent control": "0.002% (inactive)"}
{"smiles": "CCOP(=S)(OCC)Oc1ccc(S(C)=O)cc1", "note": "(stereo not given)", "fluorescence, % of fluorescent control": "-0.0409% (inactive)"}
{"smiles": "Clc1ccccc1", "fluorescence, % of fluorescent control": "-0.003% (inactive)"}
{"smiles": "Cc1ccc2c(C)cccc2c1", "fluorescence, % of fluorescent control": "-0.0336% (inactive)"}
{"smiles": "CC(C)CCCCCCCOC(=O)c1ccccc1C(=O)OCCCCCCCC(C)C", "fluorescence, % of fluorescent control": "-0.17% (inactive)"}
